Results reported in PubChem BioAssay AID1159580 (chemical genetic matrix, 2015).
About 2,000 (36%) of roughly 5,500 compounds were called active. Not shown: some 18% with an inconclusive outcome. No stated cut-off is given here; in the data, active means normalized growth mostly below about 0.91 (no sharp cut-off); inconclusive means no clear call, values can overlap the other calls; inactive means mostly above about 0.92. Some of the results follow.

Test: chemical genetic growth profiling, strain panel (AID 1159580);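 further: tested at 20 µM; growth read once vehicle control cultures reached saturation at 30 °C; 1 = growth at the plate median or of vehicle wells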
Conditions: growth OD

Measured: normalized growth

NC[C@@H]1O[C@H](O[C@@H]2[C@@H](CO)OC(O[C@@H]3[C@@H](O)[C@H](N)C[C@H](N)[C@H]3OC3O[C@H](CN)[C@@H](O)[C@H](O)[C@H]3N)[C@@H]2O)[C@H](N)[C@@H](O)[C@@H]1O (some centres not stated)
inactive: S. cerevisiae deletion strains, locus YJR075W, strain HOC1, stronger effect = lower value 1.02 | S. cerevisiae deletion strains, locus YKL009W, strain mrt4, stronger effect = lower value 1.06 | S. cerevisiae deletion strains, locus YKL068W, stronger effect = lower value 1.01 | S. cerevisiae deletion strains, locus YKL085W, strain MDH1 (second series), stronger effect = lower value 1.01 | S. cerevisiae deletion strains, locus YKL085W, strain MDH1, stronger effect = lower value 1.01 | S. cerevisiae deletion strains, locus YKL160W, strain elf1, stronger effect = lower value 1.02 | S. cerevisiae deletion strains, locus YKL190W, strain CNB1, stronger effect = lower value 1 | S. cerevisiae deletion strains, locus YKR001C, strain vps1, stronger effect = lower value 1.04 | S. cerevisiae deletion strains, locus YKR026C, strain gcn3, stronger effect = lower value 1.03 | S. cerevisiae deletion strains, locus YKR091W, strain srl3, stronger effect = lower value 1.02 | S. cerevisiae deletion strains, locus YLL001W, strain dnm1, stronger effect = lower value 1.06 | S. cerevisiae deletion strains, locus YLL026W, stronger effect = lower value 1.02 | S. cerevisiae deletion strains, locus YLL041C, strain sdh2, stronger effect = lower value 1.02 | S. cerevisiae deletion strains, locus YLR027C, strain aat2, stronger effect = lower value 1.01 | S. cerevisiae deletion strains, locus YLR039C, strain RIC1, stronger effect = lower value 0.973 | S. cerevisiae deletion strains, locus YLR058C, strain SHM2, stronger effect = lower value 1 | S. cerevisiae deletion strains, locus YLR102C, strain apc9, stronger effect = lower value 1.02 | S. cerevisiae deletion strains, locus YLR113W, strain HOG1, stronger effect = lower value 0.981 | S. cerevisiae deletion strains, locus YLR221C, strain rsa3, stronger effect = lower value 1.04 | S. cerevisiae deletion strains, locus YLR258W, strain gsy2, stronger effect = lower value 1.01 | S. cerevisiae deletion strains, locus YLR262C, strain YPT6 (second series), stronger effect = lower value 1.03 | S. cerevisiae deletion strains, locus YLR262C, strain YPT6, stronger effect = lower value 1.02 | S. cerevisiae deletion strains, locus YLR268W, strain sec22, stronger effect = lower value 1.05 | S. cerevisiae deletion strains, locus YLR320W, strain mms22, stronger effect = lower value 1.05 | S. cerevisiae deletion strains, locus YLR330W, strain CHS5, stronger effect = lower value 0.996 | S. cerevisiae deletion strains, locus YLR342W, strain FKS1 (second series), stronger effect = lower value 1.03 | S. cerevisiae deletion strains, locus YLR342W, strain FKS1, stronger effect = lower value 1.03 | S. cerevisiae deletion strains, locus YLR357W, strain rsc2, stronger effect = lower value 1.04 | S. cerevisiae deletion strains, locus YLR370C, strain arc18, stronger effect = lower value 1.04 | S. cerevisiae deletion strains, locus YLR371W, strain rom2, stronger effect = lower value 1.02 | S. cerevisiae deletion strains, locus YLR384C, strain iki3, stronger effect = lower value 1.03 | S. cerevisiae deletion strains, locus YLR418C, strain cdc73, stronger effect = lower value 1.04 | S. cerevisiae deletion strains, locus YML016C, strain PPZ1, stronger effect = lower value 1.01 | S. cerevisiae deletion strains, locus YML032C, strain rad52, stronger effect = lower value 1.02 | S. cerevisiae deletion strains, locus YML120C, strain ndi1, stronger effect = lower value 1.05 | S. cerevisiae deletion strains, locus YML124C, strain tub3, stronger effect = lower value 1.01 | S. cerevisiae deletion strains, locus YMR058W, strain fet3, stronger effect = lower value 1.03 | S. cerevisiae deletion strains, locus YMR078C, strain ctf18, stronger effect = lower value 1.04 | S. cerevisiae deletion strains, locus YMR125W, strain sto1, stronger effect = lower value 1.04 | S. cerevisiae deletion strains, locus YMR129W, stronger effect = lower value 1.02 | S. cerevisiae deletion strains, locus YMR205C, strain PFK2, stronger effect = lower value 1.03 | S. cerevisiae deletion strains, locus YMR223W, strain ubp8, stronger effect = lower value 1 | S. cerevisiae deletion strains, locus YMR231W, strain pep5, stronger effect = lower value 1.03 | S. cerevisiae deletion strains, locus YMR263W, strain SAP30, stronger effect = lower value 1.01 | S. cerevisiae deletion strains, locus YMR307W, strain GAS1, stronger effect = lower value 1.1 | S. cerevisiae deletion strains, locus YNL067W, strain RPL9B, stronger effect = lower value 1.02 | S. cerevisiae deletion strains, locus YNL071W, strain lat1, stronger effect = lower value 1.03 | S. cerevisiae deletion strains, locus YNL128W, strain TEP1, stronger effect = lower value 1.02 | S. cerevisiae deletion strains, locus YNL153C, strain GIM3, stronger effect = lower value 1 | S. cerevisiae deletion strains, locus YNL183C, strain NPR1, stronger effect = lower value 0.944 | S. cerevisiae deletion strains, locus YNL209W, strain ssb2, stronger effect = lower value 1.03 | S. cerevisiae deletion strains, locus YNL233W, strain BNI4, stronger effect = lower value 0.985 | S. cerevisiae deletion strains, locus YNL248C, strain rpa49, stronger effect = lower value 0.992 | S. cerevisiae deletion strains, locus YNL250W, strain rad50, stronger effect = lower value 1 | S. cerevisiae deletion strains, locus YNL271C, strain bni1, stronger effect = lower value 1.02 | S. cerevisiae deletion strains, locus YNL298W, strain CLA4, stronger effect = lower value 1.01 | S. cerevisiae deletion strains, locus YNL307C, strain MCK1, stronger effect = lower value 1.02 | S. cerevisiae deletion strains, locus YNL322C, strain KRE1 (second series), stronger effect = lower value 1.04 | S. cerevisiae deletion strains, locus YNL322C, strain KRE1, stronger effect = lower value 0.997 | S. cerevisiae deletion strains, locus YNR049C, strain mso1, stronger effect = lower value 1.03 | S. cerevisiae deletion strains, locus YNR052C, strain pop2, stronger effect = lower value 1.01 | S. cerevisiae deletion strains, locus YOL006C, strain TOP1, stronger effect = lower value 0.979 | S. cerevisiae deletion strains, locus YOL012C, strain htz1 0.869 | S. cerevisiae deletion strains, locus YOL147C, strain pex11, stronger effect = lower value 1.01 | S. cerevisiae deletion strains, locus YOR001W, strain rrp6, stronger effect = lower value 0.982 | S. cerevisiae deletion strains, locus YOR061W, strain CKA2, stronger effect = lower value 1.01 | S. cerevisiae deletion strains, locus YOR069W, strain VPS5, stronger effect = lower value 1 | S. cerevisiae deletion strains, locus YOR070C, strain gyp1, stronger effect = lower value 1.03 | S. cerevisiae deletion strains, locus YOR080W, strain dia2, stronger effect = lower value 1.03 | S. cerevisiae deletion strains, locus YOR083W, strain WHI5, stronger effect = lower value 1.02 | S. cerevisiae deletion strains, locus YOR106W, strain vam3, stronger effect = lower value 1.04 | S. cerevisiae deletion strains, locus YOR136W, strain idh2, stronger effect = lower value 1.01 | S. cerevisiae deletion strains, locus YOR144C, strain elg1, stronger effect = lower value 1.02 | S. cerevisiae deletion strains, locus YOR184W, strain ser1, stronger effect = lower value 1.03 | S. cerevisiae deletion strains, locus YOR231W, strain MKK1, stronger effect = lower value 1.01 | S. cerevisiae deletion strains, locus YOR265W, strain rbl2, stronger effect = lower value 1.02 | S. cerevisiae deletion strains, locus YOR270C, strain vph1, stronger effect = lower value 1.06 | S. cerevisiae deletion strains, locus YOR290C, strain snf2, stronger effect = lower value 1.04 | S. cerevisiae deletion strains, locus YOR316C, strain cot1, stronger effect = lower value 1.03 | S. cerevisiae deletion strains, locus YPL051W, strain arl3, stronger effect = lower value 1.01 | S. cerevisiae deletion strains, locus YPL055C, strain LGE1, stronger effect = lower value 0.973 | S. cerevisiae deletion strains, locus YPL078C, strain atp4, stronger effect = lower value 1.01 | S. cerevisiae deletion strains, locus YPL106C, strain sse1, stronger effect = lower value 1.01 | S. cerevisiae deletion strains, locus YPL240C, strain hsp82, stronger effect = lower value 1.03 | S. cerevisiae deletion strains, locus YPL241C, strain CIN2, stronger effect = lower value 0.998 | S. cerevisiae deletion strains, locus YPL256C, strain CLN2, stronger effect = lower value 0.997 | S. cerevisiae deletion strains, locus YPR119W, strain clb2, stronger effect = lower value 1.02 | S. cerevisiae deletion strains, locus YPR141C, strain kar3, stronger effect = lower value 1.02 | S. cerevisiae deletion strains, locus YPR163C, strain tif3, stronger effect = lower value 1.03 | S. cerevisiae deletion strains, locus YPR167C, strain met16, stronger effect = lower value 1.02 | S. cerevisiae deletion strains, strain wtn01, stronger effect = lower value 1.03 | S. cerevisiae strains, strain wild type, stronger effect = lower value 1.01
